# High-throughput results from PubChem BioAssay.
# Shiga inhibitor = blocks Shiga toxin action in Vero cells. 9.2% of 290,000 active. inhibition, % at 38.7 µM. Vero cells, Shiga toxin protein synthesis inhibition reporter; in the data active = inhibition mostly above about 28%, no sharp cut-off; inactive = mostly below about 43%; also: 0% is about no effect
# NS1 function inh = blocks influenza NS1 protein function | AID 2326 | 0.4% of 270,000 active | Potency, µM (highest dose often 46.1 µM), without a hit: top-dose activity, positive = more growth; calls by dose curve; also: potency is read from the fitted curve at half-maximal effect; actives are rising curves; nearly all actives have a fitted effect of over 50% in size
#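 S. cerevisiae expressing influenza A NS1, grown in glucose, washed, then diluted 1:100 into pH 6.0 -URA galactose medium with 23 nl compound. Growth recovery read as OD600; NS1-free strain serves as control.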
# CHX counter = counter-screen hit for Shiga toxin inhibitors, cycloheximide. cell reporter, cycloheximide protein synthesis inhibition counterscreen. max response, %. 12% of 300,000 active; in the data active = max response mostly above about 13%, no sharp cut-off; inactive = mostly below about 14%; also: read at 38.3 µM for the half of the compounds with a filed dose; 0% is about no effect
# FBPA Giardia inh = Giardia lamblia aldolase inhibition; 0.71% of 290,000 active; Potency, µM (doses to about 59.6 µM), for inactives: at the top dose activity, negative = inhibition, hits mostly inhibitors; AID 2451; purified Giardia FBPA; also: potency is read from the fitted curve at half-maximal effect; % is scaled to controls: 0 for no effect and ±100 for the full control effect; nearly all actives have a fitted effect of over 55% in size
# Target sequence (A8B2U2 whole entry, looked up): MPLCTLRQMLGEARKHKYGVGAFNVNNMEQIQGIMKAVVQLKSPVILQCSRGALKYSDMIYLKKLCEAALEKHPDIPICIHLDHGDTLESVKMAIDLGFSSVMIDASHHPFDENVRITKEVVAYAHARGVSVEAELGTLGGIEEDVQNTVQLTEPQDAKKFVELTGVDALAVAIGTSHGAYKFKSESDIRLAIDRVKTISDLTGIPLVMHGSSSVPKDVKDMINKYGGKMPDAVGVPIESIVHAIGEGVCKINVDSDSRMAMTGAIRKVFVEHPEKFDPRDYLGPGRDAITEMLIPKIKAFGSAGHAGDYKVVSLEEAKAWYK
#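 40 nM FBPA preincubated 10 min at RT with compound (up to 57.5 uM final), then substrate plus GAPDH/TPI/NAD/arsenate coupling and diaphorase/resazurin added. Fluorescence read after 20 min at RT, 525/598 nm.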
# Pf growth 48h = inhibits P. falciparum growth in the first generation, 48 h | Potency, µM (titrated, usually from 28.7 µM), without a hit: top-dose activity change, negative = inhibition, hits mostly inhibitors | P. falciparum luciferase growth in erythrocytes, 48 h | 5.9% of 310,000 active; also: potency is read from the fitted curve at half-maximal effect; % is scaled to controls: 0 for no effect and ±100 for the full control effect
#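 Firefly luciferase activity from engineered P. falciparum reports growth; inhibitors lower the luminescent signal. Cultures contained 2% hematocrit erythrocytes at 0.1% final parasitemia.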
# Pf growth 96h = P. falciparum growth inhibition at 96 hours; P. falciparum luciferase reporter growth, 96 h; 6.9% of 320,000 active; Potency, µM (top dose mostly 28.7 µM), for the others: at the highest dose activity change, negative = inhibition, usual class: inhibitors; AID 504834; also: potency is read from the fitted curve at half-maximal effect; % is scaled to controls: 0 for no effect and ±100 for the full control effect
#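 Plates of compound plus infected erythrocytes (2% hematocrit, 0.05% parasitemia final) incubate 96 hours, 37 C, 5% CO2. Detection reagent added; reduced luminescence from the parasites' luciferase reporter flags inhibition.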
# * marks the source's active call; other numbers are inactive results; i = inactive; ? = inconclusive; . = not tested or not shown; ! = not confirmed by another sample; [ ] = remark or other dose. This is a sample that favours compounds with a hit; in the whole collection about 21% have one here. Unless noted, calls follow the shape of the dose curve; as a rule, active = well fitted curve in the direction sought with a large enough effect; inconclusive = small, poorly fitted or top-dose-only effect, or another doubt; inactive = no such curve, though single readings can be large; an effect the other way counts as inactive or inconclusive.
SMILES,Shiga inhibitor,NS1 function inh,CHX counter,FBPA Giardia inh,Pf growth 48h,Pf growth 96h
CC(=O)c1sc(NC(=O)c2ccc(C(C)(C)C)cc2)nc1C,158*,-3%,67*,-3%,87%,44%
O=S(=O)(c1ccc2c(c1)OCCO2)N1CCC(c2nc3ccccc3[nH]2)CC1,-16,3%,-2,2%,?,.
CCN(CC(=O)Nc1ccc(NC(C)=O)cc1)C(=O)/C=C/c1c(C)nn(-c2ccc(F)cc2)c1C,7,-5%,-2,.,?,?
C#C[C@@]1(O)CC[C@@H]2[C@@H]3CCC4=C(CCC(=O)C4)[C@H]3CC[C@]21C,.,.,.,1%[21.7 µM],-6%[12.8 µM],1%[12.8 µM]
CCOc1ccc(CNC(=S)N/N=C/c2cccnc2)cc1,19,6%,2,5%,-7%,6%
CC(C)Cc1cc(C(=O)N2CCC(N3CCC(C(=O)NC4CC4)CC3)CC2)n[nH]1,26,0%,2,0%,0%,-27%
C=CCOC(=O)C(C#N)c1nc2ccccc2nc1N1CCN(c2ccccc2OCC)CC1 (stereo unspecified),-10,9%,-8,-5%,9.3µM*,9.3µM*
Cn1ccc2cc(S(=O)(=O)N3CCN(S(=O)(=O)c4c(F)cccc4F)CC3)ccc21,-6,.,-6,.,.,.
COc1ccc(-c2cc(=O)c3c(OC)c(OC)c(OC)cc3o2)cc1,17,-6%,1,1%,?,12µM*
c1ccc(-c2cncn2-c2ccccc2)cc1,.,.,.,.,-13%,35%
CC(C)c1ccccc1OCC(=O)Nc1ccc2[nH]ncc2c1,0,-53%,7,-9%,?,?
CCC(C)NC(=O)CSc1nnc(-c2ccc(OC)c(OC)c2)c(-c2ccc(OC)c(OC)c2)n1 (stereo unspecified),-2,1%,-6,0%,?,?
O=C(CSc1nc2ccccc2c(=O)n1NC(=O)c1ccccc1)c1ccccc1,74*,25%,41*,11%,93%,i
COc1ccc2c(c1)C(c1cccs1)=NNC(c1ccncc1)=N2,-14,7%,-4,0%,-4%,?
CC(=O)N1CCc2cc(N=NC3=C(O)CC(C)(C)CC3=O)ccc21,46*,.,27*,-15%,?,32%
O=C(NNC(=O)c1ccccc1[N+](=O)[O-])c1ccccc1[N+](=O)[O-],-10,1%,1,-6%,10%,7.4µM*
COc1ccc2c(c1)O[C@H](c1cccc(C(F)(F)F)c1)[C@@H](O)C2=O,.,.,.,-1%[12.9 µM],.,.
COc1ccc(CCC(=O)Nc2nc(C)c(C(=O)N(C)C)s2)cc1,3,18%,10,3%,7.4µM*,?
NC(=O)c1ccc(NC(=O)CNCc2ccccc2Cl)cc1,49*,4%,14*,0%,14%,7%
Fc1cccc(F)c1/C=N/NC(=S)Nc1cccnc1,34,.,6,?,490%,34%
CC1CC(O)C(C)CN1 (stereo unspecified),-4,0%,-2,-6%,20%,34%
COc1ccc(N(C(C)C(=O)Nc2cccnc2)S(C)(=O)=O)cc1 (stereo unspecified),-18,3%,0,1%,0%,19%
CCOC(=O)c1ccc(-c2nnc(-c3ccc(Cl)cc3Cl)o2)cc1,22,-2%,9.6*,3%,79%,?
CCOP(=S)(OCC)SCCSCC,.,.,.,.,19%,?
CC(=O)c1sc(NC(=O)c2cnc(Cl)c(Cl)c2)nc1C,84*,-14%,14*,?,102%,120%
SMILES,Shiga inhibitor,NS1 function inh,CHX counter,FBPA Giardia inh,Pf growth 48h,Pf growth 96h
CS(=O)(=O)Nc1ccc(C(=O)NCCSCc2c(F)cccc2Cl)cc1,2,?,2,-1%,0%,?
COc1ccc(OC)c(Nc2nc(-c3sc(NC(=O)c4ccccc4)nc3C)cs2)c1,35,27%,-2,-4%,?,-22%
O=C(O)CSSCC(=O)O,.,-1%,.,.,.,.
COc1ccc(OC)c(NC(=O)c2cc3sccc3n2C)c1,29,-48%,6,-14%,27%,3%
COc1ccc(C(=O)NNC(=O)c2ccccc2[N+](=O)[O-])cc1,37*,6%,32*,1%,122%,13µM*
CC(C)CCn1c(SCC(=O)NC2CC2)nc2cc(Cl)ccc2c1=O,.,.,.,.,-1%,-6%
CC(C)Oc1ccc(/C(O)=C2/C(=O)C(=O)N(CCCN3CCOCC3)C2c2ccncc2)cc1 (stereo unspecified),.,15%,.,.,.,.
N#C/C(=C\c1cccnc1)c1ccc(Br)cc1,44,-42%,47*,4%,?,?
CN(C)[C@@H]1C(=O)C(C(N)=O)=C(O)[C@@]2(O)C(=O)C3=C(O)c4c(O)cccc4[C@@](C)(O)[C@H]3[C@H](O)[C@@H]12,-5,10%,-2,4.5µM*,13µM*!,3.8µM*!
COc1ccc(S(=O)(=O)N2CCOCC2)cc1NC(=O)CSc1nnc2c(n1)[nH]c1ccccc12,-10,8%,4,-5%,?,?
Cc1nc(-c2ccccc2)nc2[nH]ccc(=O)c12,45,3%,34*,-9%,.,13%
C[C@H]1[C@@H](OC(=O)CCC(=O)O)OC2OC3(C)CC[C@H]4[C@H](C)CC[C@@H]1[C@@]24OO3 (stereo partly specified),.,.,.,.,0.0019µM*,0.0013µM*
CC(=O)c1cccc(NC(=O)C(Sc2ncnc3ccccc23)c2ccccc2)c1 (stereo unspecified),9,?,8.0*,-2%,12µM*,4.7µM*
